# From PubChem BioAssay (NCATS)
# Inconclusive results are not listed. Entries that show only a call come without a potency. Activity calls are given as the source filed them. Calls follow the shape of the dose curve; as a rule, active = well fitted curve in the direction sought with a large enough effect; inconclusive = small, poorly fitted or top-dose-only effect, or another doubt; inactive = no such curve, though single readings can be large; an effect the other way counts as inactive or inconclusive.
# Target: Calcium and integrin-binding protein 1 (Homo sapiens) (UniProt Q99828)
# Sequence (Q99828 whole entry, looked up): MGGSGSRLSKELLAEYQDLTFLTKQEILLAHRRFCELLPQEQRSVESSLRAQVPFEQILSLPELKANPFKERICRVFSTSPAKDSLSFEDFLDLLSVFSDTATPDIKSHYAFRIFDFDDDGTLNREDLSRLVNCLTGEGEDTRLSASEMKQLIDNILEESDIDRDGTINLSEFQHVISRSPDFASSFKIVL
# Experiment: Primary qHTS for Identification of Calcium Integrin Binding Protein 1 (CIB1) Competitor (AID 1508620);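 also: GST tagged CIB1 binding a fluorescein labelled alphaIIb integrin peptide tracer; top concentration of the series differs between compounds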
# Settings: CIB1-GST / FITC-alphaIIb peptide fluorescence polarization; series mostly up to 57.7 µM
# Procedure, shortened: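 Fluorescence polarization competition: CIB1-GST (1 uM final) preincubated with compound 15 min at room temperature, then FITC-labeled alphaIIb peptide (100 nM final) added for another 15 min. Polarization read at Ex 480/Em 540.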
row,Compound,Potency
1,Cn1c(N2CCCCS2(=O)=O)nc(C(=O)NCc2ccc(F)cc2)c(O)c1=O,inactive
2,CC(C)C(=O)Nc1ncc(-c2cc(C(F)F)nn2-c2c(Cl)cccc2Cl)s1,inactive
3,COC[C@@H](c1ccc(C(F)(F)F)cc1)N1CCN(C2(C)CCN(C(=O)c3c(C)ncnc3C)CC2)C[C@H]1C,inactive
4,Cc1nnc(C(C)C)n1C1C[C@H]2CC[C@@H](C1)N2CC[C@H](NC(=O)C1CCC(F)(F)CC1)c1ccccc1 (some centres not stated),inactive
5,C[C@]12CC[C@@H]3c4ccc(O)cc4C[C@@H](CCCCCCCCCS(=O)CCCC(F)(F)C(F)(F)F)[C@H]3[C@H]1CC[C@H]2O (some centres not stated),inactive
6,CC(C)C(C)C=CC(C)C1CCC2C3=CC=C4CC(O)CCC4(C)C3CCC21C (configuration not stated),inactive
7,CC(C)(C(=O)NCC(F)(F)C(F)(F)F)C(=O)N[C@@H]1C(=O)Nc2ccccc2-c2ccccc21,inactive
8,CN1C[C@H]2c3ccccc3Oc3ccc(Cl)cc3[C@@H]2C1,inactive
9,Clc1ccc(-c2nc3sccn3c2C=NOCc2ccc(Cl)c(Cl)c2)cc1,inactive
10,CCCCCN(C)CCC(O)(P(=O)(O)O)P(=O)(O)O,inactive
11,CC(C)n1nc(-c2ccc3oc(N)nc3c2)c2c(N)ncnc21,inactive
12,CC(C)OC(=O)CCCC=CC[C@@H]1[C@H](C=C[C@@H](O)COc2cccc(C(F)(F)F)c2)[C@H](O)C[C@@H]1O,inactive
13,CC[C@]1(O)C[C@@H]2CN(CCc3c([nH]c4ccccc34)[C@@](C(=O)OC)(c3cc4c(cc3OC)N(C)[C@H]3[C@@](O)(C(=O)OC)[C@H](OC(C)=O)[C@]5(CC)C=CCN6CC[C@]43[C@@H]65)C2)C1,inactive
14,OC[C@@H](O)[C@H](O)[C@H](O)[C@@H](O)CO,inactive
15,NC(=O)c1cccc(-c2cc(Nc3ccc(OC(F)(F)F)cc3)ncn2)c1,inactive
16,CC(C)[C@H](CO)Nc1nc(Nc2ccc(C(=O)O)c(Cl)c2)c2ncn(C(C)C)c2n1,inactive
17,NC(=O)[C@@H](CCC(F)(F)F)N(Cc1ccc(-c2ncon2)cc1F)S(=O)(=O)c1ccc(Cl)cc1,inactive
18,O=C1c2c(O)cc(O)cc2O[C@H](c2cc(O)c(O)c(O)c2)[C@H]1O,inactive

row,Compound,Potency
1,Nc1ncnc2ccccc12,inactive
2,CC1(C)O[C@H]2C[C@@H]3[C@H]4CCC5=CC(=O)C=C[C@]5(C)[C@@]4(F)[C@@H](O)C[C@]3(C)[C@]2(C(=O)CO)O1,inactive
3,COC1CCC(N(C(=O)C2CCC(C)CC2)c2cc(C3=CCCCC3)sc2C(=O)O)CC1 (configuration not stated),inactive
4,O=c1[nH]cnc2c1ncn2[C@H]1CC[C@@H](CO)O1,inactive
5,CC(C)=CC[C@@H](O)C1=CC(=O)c2c(O)ccc(O)c2C1=O,inactive
6,Clc1cc(Cl)cc(CNc2ncncc2-c2ccc3c(c2)OCO3)c1,inactive
7,COc1cc(NC(=O)c2ccc(-c3ccc(Cl)cc3)o2)cc(OC)c1,inactive
8,O=C(CCc1ccc(O)cc1)c1c(O)cc(O)cc1O[C@@H]1O[C@H](CO)[C@H](O)[C@H](O)[C@H]1O,inactive
9,O=C(CCN1CCN(C(=O)OCc2cc(Cl)cc(Cl)c2)CC1)c1ccc2[nH]c(=O)oc2c1,inactive
10,CC(C)(C)Cn1c(N)nc2ccc(-c3[nH]c(C(C)(C)C)nc3-c3ccc(F)cc3)nc21,inactive
11,C[C@H](NC(=O)c1sccc1OCc1ccc(Cl)cc1)c1ccccc1,inactive
12,CNC(=O)c1ccc2cc(C3(O)CCn4cncc43)ccc2c1 (configuration not stated),inactive
13,CC(C)(Cc1ccc2ccccc2c1)NC[C@@H](O)COc1cccc(Cl)c1C#N,inactive
14,CC(C)(C)COc1ccc(-n2cc(C(=O)O)cn2)cc1C#N,inactive
15,O=C1C[C@@H](c2ccc(O)cc2)Oc2cc(O)cc(O)c21,inactive
16,COCCCCC(=NOCCN)c1ccc(C(F)(F)F)cc1,inactive
17,COc1cc(O)c2c(c1)C(=O)c1cc(C)cc(O)c1C2=O,inactive
18,CC1(C)Cc2c(sc(NC(=S)NC(=O)c3ccccc3)c2C(=O)O)CO1,inactive

# System: not listed separately
# Experiment: Primary qHTS for small molecule stabilizers of the endoplasmic reticulum resident proteome: Secreted ER Calcium Modulated Protein (SERCaMP) assay (AID 1508630); also: potency is read from the fitted curve at half-maximal effect
# Settings: SH-SY5Y GLuc-SERCaMP (Gaussia luciferase released on ER calcium loss) secretion, thapsigargin, luminescence; series mostly up to 38.4 µM
# Procedure, shortened: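 The SH-SY5Y reporter protocol was run at 3 concentrations up to 38.3 uM (primary) or 11 concentrations (follow-up): 16 h compound, 100 nM thapsigargin for 4 h, then extracellular luciferase luminescence.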
row,Compound,Potency
1,Cn1c(N2CCCCS2(=O)=O)nc(C(=O)NCc2ccc(F)cc2)c(O)c1=O,inactive
2,CC(C)C(=O)Nc1ncc(-c2cc(C(F)F)nn2-c2c(Cl)cccc2Cl)s1,inactive
3,COC[C@@H](c1ccc(C(F)(F)F)cc1)N1CCN(C2(C)CCN(C(=O)c3c(C)ncnc3C)CC2)C[C@H]1C,inactive
4,Cc1nnc(C(C)C)n1C1C[C@H]2CC[C@@H](C1)N2CC[C@H](NC(=O)C1CCC(F)(F)CC1)c1ccccc1 (some centres not stated),inactive
5,C[C@]12CC[C@@H]3c4ccc(O)cc4C[C@@H](CCCCCCCCCS(=O)CCCC(F)(F)C(F)(F)F)[C@H]3[C@H]1CC[C@H]2O (some centres not stated),inactive
6,CC(C)C(C)C=CC(C)C1CCC2C3=CC=C4CC(O)CCC4(C)C3CCC21C (configuration not stated),1.49 µM (active)
7,CC(C)(C(=O)NCC(F)(F)C(F)(F)F)C(=O)N[C@@H]1C(=O)Nc2ccccc2-c2ccccc21,inactive
8,CN1C[C@H]2c3ccccc3Oc3ccc(Cl)cc3[C@@H]2C1,inactive
9,Clc1ccc(-c2nc3sccn3c2C=NOCc2ccc(Cl)c(Cl)c2)cc1,inactive
10,CCCCCN(C)CCC(O)(P(=O)(O)O)P(=O)(O)O,inactive
11,CC(C)n1nc(-c2ccc3oc(N)nc3c2)c2c(N)ncnc21,inactive
12,CC(C)OC(=O)CCCC=CC[C@@H]1[C@H](C=C[C@@H](O)COc2cccc(C(F)(F)F)c2)[C@H](O)C[C@@H]1O,inactive
13,CC[C@]1(O)C[C@@H]2CN(CCc3c([nH]c4ccccc34)[C@@](C(=O)OC)(c3cc4c(cc3OC)N(C)[C@H]3[C@@](O)(C(=O)OC)[C@H](OC(C)=O)[C@]5(CC)C=CCN6CC[C@]43[C@@H]65)C2)C1,inactive
14,OC[C@@H](O)[C@H](O)[C@H](O)[C@@H](O)CO,inactive
15,NC(=O)c1cccc(-c2cc(Nc3ccc(OC(F)(F)F)cc3)ncn2)c1,inactive
16,CC(C)[C@H](CO)Nc1nc(Nc2ccc(C(=O)O)c(Cl)c2)c2ncn(C(C)C)c2n1,inactive
17,NC(=O)[C@@H](CCC(F)(F)F)N(Cc1ccc(-c2ncon2)cc1F)S(=O)(=O)c1ccc(Cl)cc1,inactive
18,O=C1c2c(O)cc(O)cc2O[C@H](c2cc(O)c(O)c(O)c2)[C@H]1O,inactive

row,Compound,Potency
1,Nc1ncnc2ccccc12,inactive
2,CC1(C)O[C@H]2C[C@@H]3[C@H]4CCC5=CC(=O)C=C[C@]5(C)[C@@]4(F)[C@@H](O)C[C@]3(C)[C@]2(C(=O)CO)O1,inactive
3,COC1CCC(N(C(=O)C2CCC(C)CC2)c2cc(C3=CCCCC3)sc2C(=O)O)CC1 (configuration not stated),inactive
4,O=c1[nH]cnc2c1ncn2[C@H]1CC[C@@H](CO)O1,inactive
5,CC(C)=CC[C@@H](O)C1=CC(=O)c2c(O)ccc(O)c2C1=O,inactive
6,Clc1cc(Cl)cc(CNc2ncncc2-c2ccc3c(c2)OCO3)c1,inactive
7,COc1cc(NC(=O)c2ccc(-c3ccc(Cl)cc3)o2)cc(OC)c1,inactive
8,O=C(CCc1ccc(O)cc1)c1c(O)cc(O)cc1O[C@@H]1O[C@H](CO)[C@H](O)[C@H](O)[C@H]1O,inactive
9,O=C(CCN1CCN(C(=O)OCc2cc(Cl)cc(Cl)c2)CC1)c1ccc2[nH]c(=O)oc2c1,inactive
10,CC(C)(C)Cn1c(N)nc2ccc(-c3[nH]c(C(C)(C)C)nc3-c3ccc(F)cc3)nc21,inactive
11,C[C@H](NC(=O)c1sccc1OCc1ccc(Cl)cc1)c1ccccc1,inactive
12,CNC(=O)c1ccc2cc(C3(O)CCn4cncc43)ccc2c1 (configuration not stated),inactive
13,CC(C)(Cc1ccc2ccccc2c1)NC[C@@H](O)COc1cccc(Cl)c1C#N,inactive
14,CC(C)(C)COc1ccc(-n2cc(C(=O)O)cn2)cc1C#N,inactive
15,O=C1C[C@@H](c2ccc(O)cc2)Oc2cc(O)cc(O)c21,inactive
16,COCCCCC(=NOCCN)c1ccc(C(F)(F)F)cc1,inactive
17,COc1cc(O)c2c(c1)C(=O)c1cc(C)cc(O)c1C2=O,inactive
18,CC1(C)Cc2c(sc(NC(=S)NC(=O)c3ccccc3)c2C(=O)O)CO1,inactive
